Laboratory results: paper PMC4336329 (PLoS ONE, 2015)
Screen size: about 310,000 compounds; about 14,000 (4.5%) showed an effect of 50% or more. Effects have a minus sign here. The list comes from a sample in which strong results are over-represented; it also holds similar structures and randomly drawn compounds.

These molecules were tested against human ether-à-go-go-related gene (hERG) potassium channel (human, UniProt Q12809) (assay: primary screen, population patch clamp on CHO cells stably expressing hERG; higher = less effect of the substance).
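Further: peak tail current of the secondary pulse compared with the same well before compound.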

Sequence of human ether-à-go-go-related gene (hERG) potassium channel (Q12809 whole entry, looked up): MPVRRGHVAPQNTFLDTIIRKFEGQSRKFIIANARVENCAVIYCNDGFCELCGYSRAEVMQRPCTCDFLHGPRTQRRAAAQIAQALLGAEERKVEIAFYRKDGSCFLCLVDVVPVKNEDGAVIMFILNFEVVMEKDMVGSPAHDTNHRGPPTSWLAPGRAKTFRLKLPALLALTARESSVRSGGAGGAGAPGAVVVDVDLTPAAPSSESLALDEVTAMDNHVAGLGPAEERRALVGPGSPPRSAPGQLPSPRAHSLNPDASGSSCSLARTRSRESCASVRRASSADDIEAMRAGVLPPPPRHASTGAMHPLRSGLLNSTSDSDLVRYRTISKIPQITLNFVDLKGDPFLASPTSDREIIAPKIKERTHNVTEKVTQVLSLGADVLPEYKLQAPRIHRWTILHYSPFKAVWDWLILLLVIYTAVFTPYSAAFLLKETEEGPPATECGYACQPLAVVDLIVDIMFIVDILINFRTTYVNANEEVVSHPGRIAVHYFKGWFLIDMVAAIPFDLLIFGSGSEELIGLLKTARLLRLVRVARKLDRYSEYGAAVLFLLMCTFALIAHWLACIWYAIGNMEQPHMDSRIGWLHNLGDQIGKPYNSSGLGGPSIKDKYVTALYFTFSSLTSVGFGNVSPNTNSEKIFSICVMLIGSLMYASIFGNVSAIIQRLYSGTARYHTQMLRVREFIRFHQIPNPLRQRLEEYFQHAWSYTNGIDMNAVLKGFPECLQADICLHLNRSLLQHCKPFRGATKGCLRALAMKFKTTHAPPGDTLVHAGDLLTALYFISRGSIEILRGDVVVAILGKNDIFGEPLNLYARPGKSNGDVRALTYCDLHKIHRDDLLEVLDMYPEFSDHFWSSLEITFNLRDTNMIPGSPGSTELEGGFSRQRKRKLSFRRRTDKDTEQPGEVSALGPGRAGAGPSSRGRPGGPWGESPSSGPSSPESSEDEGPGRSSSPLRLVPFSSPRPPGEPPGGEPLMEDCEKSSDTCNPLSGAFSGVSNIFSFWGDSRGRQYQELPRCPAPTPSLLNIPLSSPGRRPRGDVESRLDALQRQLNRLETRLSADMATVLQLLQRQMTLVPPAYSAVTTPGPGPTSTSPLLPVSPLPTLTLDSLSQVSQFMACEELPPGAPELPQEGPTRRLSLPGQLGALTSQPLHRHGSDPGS

SMILES | hERG current change (%, negative = inhibition) at 10uM
Cc1cccc(CSc2ccc(S(=O)(=O)N3CCCC3)cn2)c1 | 5.24%
O=C(O)c1cc2c(s1)-c1ccccc1OC2 | 9.73%
OCCC1CN(CC#Cc2ccccc2)CCN1Cc1ccccc1F (centres unmarked) | -7.93%
CCOc1ccccc1NC(=O)NC1CC2CCCC(C1)N2Cc1nnnn1CCc1ccccc1 (centres unmarked) | -5.67%
COc1ccc(Cc2noc(CN3CCN(Cc4cccc(Cl)c4)CC3)n2)cc1OC | -11.5%
COc1cccc(C(=O)OCn2nnc3ccccc3c2=O)c1 | 0.671%
COc1ccc(S(=O)(=O)N(C)c2ccc(C(=O)N3CCOCC3)cc2)cc1 | -6.62%
Cc1cccc(Oc2ccc(N)cc2)c1 | -12%
CN(C)S(=O)(=O)c1ccc(Cl)c(NC(=O)COC(=O)/C=C/c2ccc3ccccc3n2)c1 | 1.53%
O=C(COc1ccc2ccccc2c1)N1CCN(C(=O)c2ccc([N+](=O)[O-])cc2)CC1 | -76.5%
C/C(=N\Nc1ccccc1C(=O)O)c1ccncc1 | 0.449%
CCCc1[nH]n(-c2ccc([N+](=O)[O-])cc2)c(=O)c1C=NCCc1c[nH]c2ccccc12 | 8.42%
c1ccc2c(NC3C4CC5CC(C4)CC3C5)nc(N3CCOCC3)nc2c1 (centres unmarked) | -35.1%
COc1cc(NC(=S)NCCSc2ccc(C)cc2)cc(OC)c1 | -1.01%
O=C(COc1coc(CN2CCN(c3ccccc3)CC2)cc1=O)NC1CCCC1 | -13.6%
OCCC1CN(Cc2c(O)ccc3ccccc23)CCN1CCc1ccccc1 (centres unmarked) | -27.1%
CC1Cc2ccccc2N1CC(=O)NC(c1ccccc1)c1ccccc1.O=C(O)C(=O)O (centres unmarked) | 19.1%
CC(C)=CCc1c(-c2ccc(O)cc2O)oc2c3c(cc(O)c2c1=O)OC(C)(C)C=C3 | 17.6%
COc1ccccc1CNC(=O)Cn1ccc2cc(S(=O)(=O)N3CCCC3)ccc21 | -3.32%
COc1ccccc1C(=O)NCCC(=O)OCC(=O)Nc1ccc(S(N)(=O)=O)cc1 | -2.51%
COc1ccccc1CC(NC(C)=O)C(=O)NC1CCN(C(=O)Nc2ccc(F)cc2)CC1 (centres unmarked) | -1.82%
CC(C)(C)c1ccc(O)c(N)c1 | 8.01%
Cc1ccc(CN2C(=O)S/C(=C\c3ccccc3OCC(=O)O)C2=O)cc1 | 1.61%
CCNCCOC(c1ccccc1)c1ccccc1.Cl | -31.8%
CC1(C)CC(=O)c2cc(C(=O)NC3CCSC3=O)c(=O)n(-c3ccccc3)c2C1 (centres unmarked) | -0.214%
CCn1c(SCC(=O)NC2CC2)nnc1-c1cccc(OC)c1 | -66.6%
CCO[C@H]1OC(C(=O)NCc2ccccc2)=C[C@@H](c2cn(C(C)=O)c3ccccc23)[C@@H]1CCCO | -64.3%

SMILES | hERG current change (%, negative = inhibition) at 10uM
COc1ccc(S(=O)(=O)NCC2CCCN(Cc3cccnc3)C2)cc1 (centres unmarked) | -47.7%
O=C(NCc1ccco1)/C(=C\C=C\c1ccccc1)NC(=O)c1ccccc1Br | -70.5%
O=C(c1ccc2c(c1)OCO2)N1CCc2ccccc21 | -2.34%
Cc1ccc2c(c1)C1CN(C)CCC1N2S(=O)(=O)c1ccccc1F (centres unmarked) | -32.4%
Br.N=c1n(CC(=O)c2ccc([N+](=O)[O-])cc2)c2ccccc2n1Cc1ccccc1 | -70.1%
CC1CCCC(C)N1S(=O)(=O)c1ccc(NC(=O)c2ccccc2C(=O)N2CCOCC2)cc1 (centres unmarked) | -3.57%
COc1ccccc1-c1coc2c(CN3CCC(C)CC3)c(O)ccc2c1=O | 7.18%
O=C(CN1CCN(c2ncc(C(F)(F)F)cc2Cl)CC1)Nc1ccc2c(c1)OCO2 | -37.7%
CCCCN(Cc1nc2ccccc2c(=O)[nH]1)C(=O)CN1C(=O)NC2(CCCCC2)C1=O | -41.9%
CCOc1cccc(CN2CCCC(N3CCc4ccccc4C3)C2)c1O (centres unmarked) | -52.9%
CN(Cc1ccccc1)C(=O)COC(=O)c1ccc(S(=O)(=O)N(C)C)cc1 | -2.9%
Cc1nnc(SCc2ccc(Cl)cc2)nc1/C=C/N(C)C | -72.6%
CCN(CC)S(=O)(=O)c1ccc(Oc2ccccc2)cc1 | -20.7%
COc1ccccc1CCc1nnc(CCC(=O)NCCOc2cccnc2)o1 | 7.9%
O=C(CN1CCN(C(=O)c2ccco2)CC1)Nc1ccc(Br)cc1 | 5.38%
Cc1ccc2oc(C(=O)N3CCC(C(N)=O)(N4CCCCC4)CC3)c(C)c2c1 | -27%
CC1CCCN(CCCNC(=O)c2cn(C)c3ccc(S(=O)(=O)N(C)C4CCCCC4)cc3c2=O)C1 (centres unmarked) | -71.4%
CN(C)c1nc(NCc2ccccc2)nc(N/N=C/c2cccc(Br)c2)n1 | 29.7%
Cn1cc(C(=O)N2CCN(c3cccc(Cl)c3)CC2)c(=O)c2cc(S(=O)(=O)N3CCOCC3)ccc21 | -17.6%
Cc1nc(N2CCN(C(=O)c3ccco3)CC2)c2oc3ccccc3c2n1.Cl | -54.8%
CSc1ccccc1NC(=O)CN1CCCCC1C (centres unmarked) | 0.324%
CCC(C)NC(=O)c1ccc(CSc2nc3ccncc3n2Cc2ccc(F)cc2)cc1 (centres unmarked) | -59%
Cc1ccc(S(=O)(=O)N2CCN(CC(=O)N/N=C\c3cccnc3)CC2)cc1 | 0.297%
Cc1cccc(C(=O)N[C@H](C(=O)Nc2nc3ccccc3[nH]2)C(C)C)c1 | 3.32%
Cc1cccn2c(=O)c3cc(C#N)c(=O)n(CCCN4CCOCC4)c3nc12 | -60.7%
CN(C(=O)Cc1c(C(=O)O)n(C)c2ccccc12)c1ccc(F)cc1 | 19.8%
